Test results as given in PubChem BioAssay AID1159580 (chemical genetic matrix, 2015).
“And” between values parts separate entries of the source, which are not always exact repeats. Equal entries are not always repeated. In all, about 5,500 compounds went through this assay and about 2,000 (36%) were called active. Inconclusive results (about 18%) are left out. Cut-off read from the data, not from the text of the source: active = normalized growth mostly below about 0.91 (no sharp cut-off); inconclusive = no clear call, values can overlap the other calls; inactive = mostly above about 0.92. This is one part of the list.

Assay: chemical genetic growth profiling, strain panel (AID 1159580);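 note: tested at 20 µM; growth read once vehicle control cultures reached saturation at 30 °C; 1 = growth at the plate median or of vehicle wells; lower values mean less growth of the strain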
Conditions: S. cerevisiae deletion strains, growth OD

Measured: normalized growth

CCC(C)C(=O)O[C@@H]1C[C@@]2(C)[C@H](c3ccoc3)OC(=O)CC23OC2(C)O[C@]14[C@]1(C)[C@@H](CC(=O)OC)C5(C)CC1(O)[C@](O)(C5OC(=O)C1(C)OC1C)[C@@H](OC(C)=O)[C@]34O2 (some centres undefined)
inactive: locus YAL013W, strain DEP1, hits give low values 1.02 | locus YAL021C, strain ccr4, hits give low values 0.996 | locus YAL026C, strain drs2, hits give low values 0.988 | locus YAL030W, strain snc1, hits give low values 0.991 | locus YBL061C, strain skt5, hits give low values 1 | locus YBR009C, strain hhf1, hits give low values 1.01 | locus YBR021W, strain FUR4, hits give low values 1.03 | locus YBR023C, strain chs3, hits give low values 1.01 | locus YBR171W, strain sec66, hits give low values 0.978 | locus YBR229C, strain ROT2, hits give low values 1.01 | locus YBR231C, strain swc5, hits give low values 0.995 | locus YBR279W, strain paf1, hits give low values 1 | locus YCL011C, strain gbp2, hits give low values 0.983 | locus YCL016C, strain dcc1, hits give low values 1.01 | locus YCL029C, strain bik1, hits give low values 1.02 | locus YCL061C, strain MRC1, hits give low values 1.01 | locus YCL069W, strain vba3, hits give low values 0.98 | locus YCR088W, strain abp1, hits give low values 0.995 | locus YDL005C, strain med2, hits give low values 0.978 | locus YDL035C, strain GPR1, hits give low values 0.963 | locus YDL040C, strain nat1, hits give low values 0.982 | locus YDL074C, strain BRE1, hits give low values 0.994 | locus YDL101C, strain DUN1, hits give low values 1.02 | locus YDL185W, strain tfp1, hits give low values 1.02 | locus YDL192W, strain arf1, hits give low values 0.995 | locus YDR001C, strain nth1, hits give low values 0.997 | locus YDR069C, strain doa4, hits give low values 1.01 | locus YDR101C, strain arx1, hits give low values 1.02 | locus YDR159W, strain sac3, hits give low values 1.02 | locus YDR162C, strain NBP2, hits give low values 0.979 | locus YDR195W, strain ref2 0.969 | locus YDR297W, strain sur2, hits give low values 0.995 | locus YDR318W, strain mcm21, hits give low values 1.02 | locus YDR334W, strain swr1, hits give low values 0.983 | locus YDR335W, strain msn5, hits give low values 0.992 | locus YDR388W, hits give low values 1.02 | locus YDR392W, strain spt3, hits give low values 0.918 | locus YDR502C, strain sam2, hits give low values 1.03 | locus YEL003W, strain gim4, hits give low values 0.993 | locus YEL037C, strain rad23, hits give low values 0.995 | locus YEL061C, strain CIN8 (second series), hits give low values 0.988 | locus YEL061C, strain CIN8, hits give low values 1 | locus YER015W, strain faa2, hits give low values 1 | locus YER016W, strain bim1, hits give low values 0.995 | locus YER110C, hits give low values 1.02 | locus YER111C, strain swi4, hits give low values 0.976 | locus YER155C, strain BEM2 (second series), hits give low values 1 | locus YER155C, strain BEM2, hits give low values 1.01 | locus YER167W, strain BCK2, hits give low values 1 | locus YFR010W, strain ubp6, hits give low values 0.985 | locus YGL078C, strain dbp3, hits give low values 1.05 | locus YGL086W, strain mad1, hits give low values 1.01 | locus YGL167C, strain pmr1, hits give low values 0.995 | locus YGL173C, strain kem1, hits give low values 0.993 | locus YGL227W, strain vid30, hits give low values 0.994 | locus YGL240W, strain doc1, hits give low values 0.977 | locus YGL248W, strain PDE1, hits give low values 1.01 | locus YGL253W, strain hxk2, hits give low values 0.952 | locus YGR078C, strain PAC10, hits give low values 1.02 | locus YGR135W, strain pre9, hits give low values 1.04 | locus YGR229C, strain SMI1, hits give low values 1.03 | locus YGR252W, strain gcn5, hits give low values 1.04 | locus YHR013C, strain ard1, hits give low values 0.984 | locus YHR027C, strain rpn1, hits give low values 0.996 | locus YHR030C, strain SLT2, hits give low values 1.02 and 0.954 | locus YHR079C, strain IRE1 (second series), hits give low values 1.02 | locus YHR079C, strain IRE1, hits give low values 0.962 | locus YHR094C, strain hxt1, hits give low values 1.02 | locus YHR129C, strain ARP1, hits give low values 1 | locus YHR142W, strain chs7, hits give low values 0.984 | locus YHR200W, strain rpn10, hits give low values 1.02 | locus YIL066C, strain RNR3, hits give low values 0.999 | locus YIL073C, strain SPO22, hits give low values 1.04 | locus YIL125W, strain kgd1, hits give low values 1.02 | locus YIR030C, strain dcg1, hits give low values 1.02 | locus YJL092W, strain hpr5, hits give low values 0.986 | locus YJL095W, strain BCK1 (second series), hits give low values 1 | locus YJL095W, strain BCK1, hits give low values 1.01 and 0.948 | locus YJL115W, strain asf1, hits give low values 1 | locus YJL129C, strain trk1, hits give low values 0.983 | locus YJL134W, strain LCB3, hits give low values 1.01 | locus YJL154C, strain vps35, hits give low values 0.993 | locus YJL164C, strain tpk1, hits give low values 1.01 | locus YJL166W, strain qcr8, hits give low values 0.987 | locus YJL168C, strain set2, hits give low values 1.02 | locus YJL187C, strain SWE1 (second series), hits give low values 1.02 | locus YJL187C, strain SWE1, hits give low values 1 | locus YJR066W, strain TOR1, hits give low values 0.912 | locus YJR075W, strain HOC1, hits give low values 1.02 | locus YKL009W, strain mrt4, hits give low values 0.989 | locus YKL068W, hits give low values 1 | locus YKL085W, strain MDH1 (second series), hits give low values 1 | locus YKL085W, strain MDH1, hits give low values 1 | locus YKL160W, strain elf1, hits give low values 1.02 | locus YKR001C, strain vps1, hits give low values 1.01 | locus YKR026C, strain gcn3, hits give low values 1 | locus YKR091W, strain srl3, hits give low values 0.996 | locus YLL001W, strain dnm1, hits give low values 1.01 | locus YLL026W, hits give low values 1 | locus YLL041C, strain sdh2, hits give low values 0.987 | locus YLR027C, strain aat2, hits give low values 1.01 | locus YLR039C, strain RIC1, hits give low values 0.683 | locus YLR058C, strain SHM2, hits give low values 1 | locus YLR102C, strain apc9, hits give low values 1.03 | locus YLR113W, strain HOG1, hits give low values 1 | locus YLR221C, strain rsa3, hits give low values 0.978 | locus YLR258W, strain gsy2, hits give low values 0.988 | locus YLR268W, strain sec22, hits give low values 0.995 | locus YLR320W, strain mms22, hits give low values 0.979 | locus YLR330W, strain CHS5, hits give low values 1.02 | locus YLR342W, strain FKS1 (second series), hits give low values 0.981 | locus YLR342W, strain FKS1, hits give low values 0.977 | locus YLR357W, strain rsc2, hits give low values 1.01 | locus YLR370C, strain arc18, hits give low values 0.971 | locus YLR371W, strain rom2, hits give low values 1.01 | locus YLR384C, strain iki3, hits give low values 1.01 | locus YLR418C, strain cdc73, hits give low values 1.01 | locus YML016C, strain PPZ1, hits give low values 1 | locus YML032C, strain rad52, hits give low values 1.01 | locus YML120C, strain ndi1, hits give low values 0.992 | locus YML124C, strain tub3, hits give low values 1.01 | locus YMR058W, strain fet3, hits give low values 1.01 | locus YMR078C, strain ctf18, hits give low values 1.02 | locus YMR125W, strain sto1, hits give low values 0.991 | locus YMR129W, hits give low values 0.999 | locus YMR205C, strain PFK2, hits give low values 1.01 | locus YMR223W, strain ubp8, hits give low values 1.02 | locus YMR231W, strain pep5, hits give low values 0.945 | locus YMR307W, strain GAS1, hits give low values 0.925 | locus YNL067W, strain RPL9B, hits give low values 1.03 | locus YNL071W, strain lat1, hits give low values 0.994 | locus YNL183C, strain NPR1, hits give low values 0.928 | locus YNL209W, strain ssb2, hits give low values 0.995 | locus YNL233W, strain BNI4, hits give low values 1.03 | locus YNL248C, strain rpa49, hits give low values 0.975 | locus YNL250W, strain rad50, hits give low values 1.05 | locus YNL271C, strain bni1, hits give low values 1.02 | locus YNL298W, strain CLA4, hits give low values 1.02 | locus YNL307C, strain MCK1, hits give low values 1.03 | locus YNL322C, strain KRE1 (second series), hits give low values 0.984 | locus YNL322C, strain KRE1, hits give low values 1.02 | locus YNR049C, strain mso1, hits give low values 0.999 | locus YNR052C, strain pop2, hits give low values 1.03 | locus YOL012C, strain htz1 0.597 | locus YOL147C, strain pex11, hits give low values 1.02 | locus YOR001W, strain rrp6, hits give low values 0.941 | locus YOR061W, strain CKA2, hits give low values 1 | locus YOR069W, strain VPS5, hits give low values 1.01 | locus YOR070C, strain gyp1, hits give low values 0.994 | locus YOR080W, strain dia2, hits give low values 0.985 | locus YOR083W, strain WHI5, hits give low values 1.03 | locus YOR106W, strain vam3, hits give low values 1.02 | locus YOR136W, strain idh2, hits give low values 0.999 | locus YOR144C, strain elg1, hits give low values 1.02 | locus YOR184W, strain ser1, hits give low values 0.996 | locus YOR231W, strain MKK1, hits give low values 0.978 | locus YOR265W, strain rbl2, hits give low values 0.994 | locus YOR270C, strain vph1, hits give low values 0.779 | locus YOR290C, strain snf2, hits give low values 1 | locus YOR316C, strain cot1, hits give low values 1.02 | locus YPL051W, strain arl3, hits give low values 1.01 | locus YPL078C, strain atp4, hits give low values 1.01 | locus YPL106C, strain sse1, hits give low values 1.02 | locus YPL240C, strain hsp82, hits give low values 0.989 | locus YPL241C, strain CIN2, hits give low values 1.01 | locus YPL256C, strain CLN2, hits give low values 0.965 | locus YPR119W, strain clb2, hits give low values 1.01 | locus YPR141C, strain kar3, hits give low values 1.03 | locus YPR163C, strain tif3, hits give low values 1.02 | locus YPR167C, strain met16, hits give low values 1.02 | strain wtn01, hits give low values 1
active: locus YDR137W, strain rgp1, hits give low values 0.726 | locus YLR262C, strain YPT6 (second series), hits give low values 0.711 | locus YLR262C, strain YPT6, hits give low values 0.602
